Data from PubChem BioAssay (NCI).
This is part of a sample that, as a whole, favours compounds with a hit. Of some 83,000 tested, about 20% had one in any assay.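 In brief: 96-well plates, 48 h treatment, single concentration, percent growth endpoint.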 Unmarked numbers belong to inactive results. Active and inactive are the calls of the source. The calls were made as follows: active = growth percent below 10; inactive = the rest.

Legend:
Assay in all cases: NCI-60 one-dose screen, 48 h (100 = growth as untreated, 0 = no growth, -100 = all killed)
Details in all cases: 10 µM unless noted
DU-145 prostate = tested on: DU-145 prostate
K-562 leukemia = tested on: K-562 leukemia
MALME-3M melanoma = tested on: MALME-3M melanoma
MDA-MB-231 breast = tested on: MDA-MB-231 breast
RXF 393 renal = tested on: RXF 393 renal
SF-268 CNS = tested on: SF-268 CNS
SF-295 CNS = tested on: SF-295 CNS
SF-539 CNS = tested on: SF-539 CNS
UACC-257 melanoma = tested on: UACC-257 melanoma
M14 melanoma = tested on: M14 melanoma
HCT-15 colon = tested on: HCT-15 colon
HT29 colon = tested on: HT29 colon
SNB-19 CNS = tested on: SNB-19 CNS
U251 CNS = tested on: U251 CNS
PC-3 prostate = tested on: PC-3 prostate
SK-MEL-5 melanoma = tested on: SK-MEL-5 melanoma
UACC-62 melanoma = tested on: UACC-62 melanoma
LOX IMVI melanoma = tested on: LOX IMVI melanoma
SK-MEL-28 melanoma = tested on: SK-MEL-28 melanoma
SNB-75 CNS = tested on: SNB-75 CNS

| SMILES | growth (DU-145 prostate) | growth (K-562 leukemia) | growth (MALME-3M melanoma) | growth (MDA-MB-231 breast) [%] | growth (RXF 393 renal) | growth (SF-268 CNS) [%] | growth (SF-295 CNS) | growth (SF-539 CNS) | growth (UACC-257 melanoma) [%] | growth (M14 melanoma) | growth (HCT-15 colon) [%] | growth (HT29 colon) | growth (SNB-19 CNS) [%] | growth (U251 CNS) [%] | growth (PC-3 prostate) [%] | growth (SK-MEL-5 melanoma) | growth (UACC-62 melanoma) | growth (LOX IMVI melanoma) | growth (SK-MEL-28 melanoma) [%] | growth (SNB-75 CNS) [%] |
| --- | --- | --- | --- | --- | --- | --- | --- | --- | --- | --- | --- | --- | --- | --- | --- | --- | --- | --- | --- | --- |
| N#Cc1c(-c2ccccc2)cc(-c2ccccc2)n(CC(=O)O)c1=O | 87.5% | 21.1% | 56.2% | 60.3 | 62.3% | 67.2 | 36.8% | 66.5% | 64.4 | 26.3% | 32.6 | 24.2% | 58.3 | 47.5 | 70.4 | 40.6% | 28.6% | 52.5% | 60.6 | – |
| O=CNc1ccc2c(c1)Cc1cc([N+](=O)[O-])ccc1-2 | 0.835% (active) | 21.3% | 11.4% | 34.4 | -14.6% (active) | 42 | 16.3% | 27.9% | 59.3 | -15.7% (active) | 27 | 37.5% | 36.2 | 16.4 | 32.3 | 18.8% | 29.6% | 40.8% | 57 | 15.6 |
| CC(C)C[C@H](NC(=O)/C=C/Cn1ccc2ccccc2c1=O)B(O)O | 40.6% | 35.8% | -30% (active) | 35.1 | 8.46% (active) | 24.6 | 26.8% | 15.1% | 43.2 | 21.1% | 67.5 | 8.43% (active) | 56.2 | 55.8 | 79.1 | 23.5% | 17% | – | 50.8 | 50.2 |
| N#Cc1c(-c2ccccc2)cc(-c2ccccc2)n(CCC(=O)O)c1=O | 81.5% | 14.7% | 51.4% | 58.9 | 53% | 67.4 | 37.3% | 62.5% | 55.5 | 25.5% | 29.7 | 19.3% | 56.1 | 38.2 | 75.3 | 3.86% (active) | 32.3% | 51% | 57.3 | – |
| CC(=O)Nc1c(Cl)cc2c(c1Cl)Cc1cc([N+](=O)[O-])ccc1-2 | 93.3% | 80.4% | 68.2% | 97.5 | 104% | 101 | 81.8% | 89.1% | 77.9 | 88.1% | 101 | – | 95.8 | 89 | 72.6 | 55.9% | 65.3% | 86.2% | 102 | 36.6 |
| COc1cc(/C=C2\CN(C)CC3=C2Nc2nc(SC)[nH]c(=O)c2C3c2cc(OC)c(OC)c(OC)c2)cc(OC)c1OC (stereo unspecified) | 7.76% (active) | 8.74% (active) | 81.2% | 37.6 | 69.7% | 37.4 | 63.8% | 34.8% | 53.9 | 24.3% | 36.6 | 15% | 66.8 | 20.6 | 68 | 58.2% | 30% | 3.87% (active) | 44.9 | 27.8 |
| N#Cc1c(-c2ccccc2)cc(-c2ccccc2)n(CCCCC(=O)O)c1=O | 107% | 80.8% | 87.8% | 91 | 89.7% | 94 | 82.8% | 93.5% | 94.1 | 86.4% | 71.3 | 99.8% | 96.1 | 93.3 | 93.1 | 93.7% | 80.6% | 88.2% | 89.5 | – |
| C/C(=C\CCc1ccsc1)CC/C=C(\C)CCCN1CCSCC1 | 96.6% | 61.9% | 98.4% | 85.9 | 98.1% | 103 | 82% | 89.9% | 94.6 | 96.2% | 82.5 | 88.1% | 96.1 | 88.5 | 80.4 | 77.2% | 77% | – | 94.6 | 101 |
| COc1ccc2nc(NC(=O)CN3CCn4c(nnc4C(F)(F)F)C3)sc2c1 | 106% | 90.5% | 106% | 96.6 | 91% | 93.5 | 92.5% | 93.7% | 99.5 | 85.1% | 93.3 | 98.4% | 90.5 | 91.6 | 98.6 | 79.2% | 83.9% | 96.6% | 102 | – |
| Nc1nc(Nc2ccccc2SSc2ccccc2Nc2nc(N)nc(C(Cl)(Cl)Cl)n2)nc(C(Cl)(Cl)Cl)n1 | 82.3% | 52.8% | 75% | 44.1 | 67.2% | 50.5 | 27.4% | 84.3% | 100 | 67% | 41 | 97.4% | 70.2 | 32.1 | 44.3 | 50.9% | 70% | -24.3% (active) | 89.2 | – |
| Cc1ccccc1NC(=O)N/C(N)=N/c1nc2ccccc2s1 | 17.5% | 6.45% (active) | 50.4% | 43.2 | -2.64% (active) | 48.7 | 11.8% | -17.9% (active) | 67.4 | 9.91% (active) | 20.2 | 5% (active) | 31.8 | 20.3 | 36.3 | -53.3% (active) | 38.8% | 21.7% | 54.6 | – |
| O=C(Nc1cccc(Cl)c1)Nc1cccc(Cl)c1 | 78.6% | 19.6% | 68.1% | 85.3 | 132% | 88.6 | 24.8% | 91.4% | 105 | 75.7% | 60.9 | 82.1% | – | 63.5 | 26.8 | 79.2% | 43.7% | 89.1% | 95 | 94.7 |
| C/C(=C\CCc1ccoc1)CC/C=C(\C)CCCN1CCOCC1 | 73.9% | 20.6% | 55.8% | 43.7 | 50.1% | 72.6 | 67.8% | 78.2% | 53.4 | 62.6% | 23.8 | 22.7% | 67.5 | 44.3 | 55.9 | 15.6% | 62.5% | – | 80.4 | 60.9 |
| N/C(=N\c1nc2ccccc2s1)NC(=O)Nc1ccccc1Cl | 21.8% | 6.5% (active) | 63.3% | 42.1 | -13.9% (active) | 60.9 | 9.08% (active) | -14.2% (active) | 62.3 | 13.4% | 23.9 | 5.03% (active) | 37.4 | 19.1 | 27.8 | 23.8% | 26.7% | 36.2% | 46.8 | – |
| Nc1nc(Nc2ccccc2SSc2ccccc2Nc2nc(N)nc(-c3ccc(I)cc3)n2)nc(-c2ccc(I)cc2)n1 | 66% | 68.7% | 103% | 55 | 88.2% | 43 | 47.6% | 89.2% | 110 | 77.2% | 36.4 | 97.8% | 37.4 | 34.5 | 19.1 | 81.4% | 81.6% | -0.613% (active) | 94.7 | – |
| CO[C@H]1/C=C/O[C@@]2(C)Oc3c(C)c(O)c4c(O)c(c(/C=N/N5C(C)CN(Cc6ccc(C#N)cc6)CC5C)c(O)c4c3C2=O)NC(=O)/C(C)=C\C=C\[C@H](C)[C@H](O)[C@@H](C)[C@@H](O)[C@@H](C)[C@H](OC(C)=O)[C@@H]1C (stereo partly specified) | 45.3% | 16.3% | 8.74% (active) | 90.3 | 43.7% | 35 | 0.574% (active) | 16% | 45.1 | 36.8% | 25 | 26.4% | – | 34.9 | 13.1 | 5.17% (active) | 3.13% (active) | 52.5% | 46.3 | 56.7 |
